# Laboratory results reported in the supplement of paper PMC6555819.
# Test system: RARb:RXRa (NR concentration 270 nM, RXRa partner concentration 90 nM)
# Assay: PBM binding z-score (relative to random genomic background probes); higher = stronger binding; sequences stand for … in GC…GCGATTGACAGCGTAGAATGAAGG
# Summary of the method: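 Probes were double-stranded and carried 34-nt variable regions with direct-repeat seeds, single-nucleotide variants, half-site ablations and random human genomic background sequences, printed on custom Agilent 4×180K protein-binding microarrays. Arrays were incubated 1 h with ligand-free nuclear receptor dimers in PBS pH 7.4, 2% milk, 0.02% Triton X-100, 1 mM DTT, 0.2 mg/mL BSA and 0.4 mg/ml salmon testes DNA. Antibodies against each partner (one per run) detected binding, and scanned fluorescence was regression-normalized. Binding z-scores use the random background probes as reference.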
row,Sequence,PBM binding z-score
1,TCTTGTAGATCAAGCAGGCTAAGAAAGCCTGAGT,-0.756
2,ACTAGCAGACCAAGGGTCACTCAAGATTAGTCCG,3.28
3,GCGACTGGGGCAAAGCCGGTTACCATAAGGTTGG,0.632
4,ATATGTAGGGTATCGGGTCATTCAGTTTGCGCAT,2.09
5,CGTCCAAGGTTATAGGAGGTCAGTGAAGACAGAT,3.48
6,ACTATTAGTTGAGACGAAGGCAACCGATAGGTTG,-0.23
7,CCGACTGGGGCAGAAGGTTACCATAAGCCAGCCC,1.25
8,TCATATAGCTAAACAGGTGAAAGTCCGTAAGTTA,0.215
9,CGAACTAGGTCGGAACAGGACAGTGAAGGATGAT,0.543
10,TAGCCTAGGTCATTGGGCCAGTATCGTACGCATC,3.85
11,TCTCGGAGGACACGAAGGGCAGAGCTTTCCAGAG,1.97
12,TCTGCTAGGTCAGTTGGTCAGTTAACGAGCTGCC,3.3
13,ACTAGCAGGCCAAGGGTCACTTAAGATTAGTCCG,3.39
14,CCTCGGGGGACAGAAGGTCAGAGCTGTCCGCTTT,3.34
15,GCTCGGATGACAAGGTCAGAGCTTTGTCCGTAGA,2.61
16,CCTACTGGGCCACCAGGTCATTGATATCAACGTT,1.98
17,TGAATGAGGTTAAAGAACAGGGAACGTGGCGTCG,1.95
18,GCGACTGGGGCATCAGCAGGTTACGATAACTTAA,0.866
19,TAGCCTAGGTCATTCAGGAGCCAGTATAGAAAGC,3.62
20,ACTGACAGGTGAGTGAAGGTAACTCAGCTGGACG,0.482

row,Sequence,PBM binding z-score
1,AATACAGGGTCATCGTAGGCCAGAGGACGCACAG,4.41
2,CGAACTGGGTCATTGACAGGACAGTGAATAGTAA,2.92
3,GCTTACGAGTCAAAGGTTATAGCATGAATAGAAT,1.78
4,CCTAGTTGGTCCGGAGGTCACACACCGGATATGA,3.47
5,TAGCCTAGGTCATGCAGGCCAGTATAGTGTCGGC,3.66
6,TAGCATAGGTCATGGGCCAGTATACCACGCGAAC,4.41
7,TCATACAGGTAAAAGGTGAAAGTCGGTGTGGTAA,2.1
8,TCAAGCAGGCCAGAGGGTCACTCAAGAGGTACGG,2.51
9,CTACCAAGGTGAACAAGGTCGTCGATTACTATTC,2.27
10,TCTGCTAGGTCAACGAGGGTCAGCTAATCTGCTA,4.65
11,TCTTGTGGATCAGCAGGTTAAGAAAGCTGGCCAA,0.338
12,CCTACTGGACCATTCAGAGGTCATTGATCATATG,2.8
13,ATCGAAAGATCGACGAGGTGAGTATACACCGTTT,-0.0508
14,CCAGACAGGTGAGAAGGTAAGTCAGCCTCGATTA,0.566
15,GTGACTGGGGCAAAGCAGGTTACCATAAGGTTGG,1.14
16,GCTAGCAGGCCATTTGGGTCACTGAATGACGGGC,1.49
17,TCATATAGGTAAATGCTAGGTAAAAGTCCGATCT,0.393
18,ACAGACAGGTGATGAAGGGAACTCAGGCTATCAT,0.0899
19,GCTAGTTGGTCAGTAAAAGGTCACACCCCGGTCG,4.21
20,ACTATTTGTTGACTTAGGGCAACCGATACGACGC,1.03
